Measured values from PubChem BioAssay AID1030 (National Center for Advancing Translational Sciences (NCATS), 2008).
The whole screen tested about 220,000 compounds, of which about 16,000 (7.3%) were called active. About 25% were inconclusive and are not listed. For the sample, actives were picked, then their nearest neighbours and some compounds at random. Unmarked numbers belong to inactive results. Calls follow the shape of the dose curve; as a rule, active = well fitted inhibition curve with a large enough effect (not every such curve was filed as active); inconclusive = small, poorly fitted or top-dose-only effect, or another doubt; inactive = no such curve, though single readings can be large or run the other way.

What follows are compounds tested against Aldehyde dehydrogenase 1A1 (Homo sapiens) (UniProt P00352) (assay: qHTS Assay for Inhibitors of Aldehyde Dehydrogenase 1 (ALDH1A1)). Conditions: Purified ALDH1A1, NADH fluorescence, propionaldehyde substrate; series mostly up to 75.3 µM; activity, negative = inhibition: at the top concentration.
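For activity, negative = inhibition in this document: plate controls were no enzyme wells and a reference inhibitor.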
Potency is read from the fitted curve at half-maximal effect.

Chain of Aldehyde dehydrogenase 1A1 (Homo sapiens) (P00352 whole entry, looked up): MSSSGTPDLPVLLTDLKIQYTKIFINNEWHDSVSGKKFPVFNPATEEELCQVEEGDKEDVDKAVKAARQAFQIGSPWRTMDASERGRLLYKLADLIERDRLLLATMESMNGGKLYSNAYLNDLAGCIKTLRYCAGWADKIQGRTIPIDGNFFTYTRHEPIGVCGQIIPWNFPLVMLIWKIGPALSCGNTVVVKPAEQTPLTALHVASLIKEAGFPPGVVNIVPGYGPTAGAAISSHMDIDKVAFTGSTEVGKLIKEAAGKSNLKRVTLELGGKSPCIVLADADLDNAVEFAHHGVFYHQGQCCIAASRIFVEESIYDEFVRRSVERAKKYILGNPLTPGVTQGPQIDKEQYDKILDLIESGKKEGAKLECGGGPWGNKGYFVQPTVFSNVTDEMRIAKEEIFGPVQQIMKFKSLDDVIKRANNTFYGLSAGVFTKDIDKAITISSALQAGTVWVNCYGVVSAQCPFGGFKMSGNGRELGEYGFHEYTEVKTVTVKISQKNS

SMILES | activity, negative = inhibition | Potency
C/C(=N\NC(=O)c1ccc(CSc2nc(C)cc(C)n2)cc1)C1CCCCC1 |  | 3.55 µM (active)
CC1CC(C)CN(CC(=O)Nc2ccc(S(N)(=O)=O)cc2)C1 (stereo not drawn) |  | 8.91 µM (active)
CN1CCN(CCC(=O)N/N=C/C=C2\N(C)c3ccccc3C2(C)C)CC1 | 3.13% | 
CC(=O)NC1(c2ccc(F)cc2)CCN(C(=O)c2c(F)cccc2F)CC1 | 3.13% | 
CCc1ccc2c(c1)C1(NN=C(c3ccccc3)S1)C(=O)N2 (stereo not drawn) |  | 28.2 µM (active)
CCCCNC(=O)C1CCC(CNS(=O)(=O)c2ccc(NC(C)=O)cc2)CC1 (stereo not drawn) | 2.05% | 
CC1(C)CC(=O)C(C=NCc2cccnc2)=C(O)C1 | -3.28% | 
CN(CCc1cn[nH]c1)C(=O)CC1C(=O)NCCN1Cc1cccc(Oc2ccccc2)c1 (stereo not drawn) | -9.91% | 
O=C(NC(=S)Nc1cc(C(F)(F)F)ccc1N1CCOCC1)c1ccc(-c2cccc(Cl)c2)o1 | -8.4% | 
CSc1cc(C)[nH]c(=O)n1 | 3.77% | 
Cc1ccc(CC2CC(=O)N(c3ccc4c(c3)OCCO4)C2=O)cc1 (stereo not drawn) | -14.9% | 
O=c1[nH]c2c(c(=O)n1Cc1ccccc1)CCC2 | -3.17% | 
COc1ccc(-c2c(C)cc3oc(=O)cc(-c4ccccc4)c3c2C)cc1F | 1.38% | 
COc1ccc(C2C(C(=O)Nc3ccccc3OC)=C(C)Nc3nnnn32)c(OC)c1 (stereo not drawn) | -14.3% | 
CCC(C(=O)Nc1ccc(C(C)C)cc1)c1ccccc1 (stereo not drawn) | -0.407% | 
CCCCCCCCc1c(O)nc(-n2[nH]c(C)c(CCO)c2=O)[nH]c1=O | 5.41% | 
Cc1cccc(C)c1NC(=O)CSc1ccc([N+](=O)[O-])cn1 | 5.34% | 
CN1CCN(CC#CCC2(O)c3ccccc3-c3ccccc32)CC1 | -5.97% | 
CCOc1cccc(-n2nnnc2-c2ccc(OC)cc2)c1 |  | 25.1 µM (active)
Cn1nnnc1SCC(=O)Nc1nc2ccccc2s1 | -8.43% | 
COc1ccc(N2CCN(CCCNC(=O)C3CCN(S(=O)(=O)N4CCOCC4)CC3)CC2)cc1 | 6.15% | 
Fc1ccccc1Cc1ccc(Cl)nn1 | -3.18% | 

SMILES | activity, negative = inhibition | Potency
CCOC(=O)c1cnc2[nH]c3ccccc3n2c1=O | -6.72% | 
COc1ccc(CN(C)Cc2nc3cc(OC)c(OC)cc3c(=O)[nH]2)c(OC)c1 | 6.82% | 
CCN(C(=O)Cc1nc(N)n[nH]1)C1(C(=O)Nc2ccccc2)CCCCC1 | -0.0224% | 
Cc1ccccc1C1=N/C(=C/c2cccnc2)C(=O)O1 | -2.62% | 
CCOc1ccc(C2c3[nH]c4ccccc4c3CCN2Cc2cn(CC)nc2C)cc1 (stereo not drawn) | 6.43% | 
COC(=O)c1sccc1NC(=O)CCC1CCCC1 | -11.2% | 
COC(=O)C1=C(C(=O)OC)[C@@H]2N(C)c3ccccc3[C@@]23C[C@@H](C(=O)OC)N(C(C)=O)C3=N1 | 3.72% [at 13.5 µM] | 
CCC(=O)Nc1cccc(NC(=O)CSc2nnnn2C2CCCC2)c1 |  | 12.6 µM (active)
O=C(c1cccc([N+](=O)[O-])c1)N1CCN(C(=O)c2ccco2)CC1 | -8.13% | 
CCn1c(CSc2nc(C)cc(C)n2)nnc1SCC(N)=O | -4.65% | 
CC(C)CCN1CCN(Cc2ccc(C(F)(F)F)cc2)CC1CCO (stereo not drawn) | 0.124% | 
NC(=O)C1CCN(C(=O)COc2cccc3cccnc23)CC1 | 5.03% | 
O=S(=O)(Nc1ccc(Oc2ncccn2)c(Cl)c1)c1ccc(F)cc1 |  | 10 µM (active)
CCSC1=NCCN1S(=O)(=O)c1ccc(F)cc1 | -7.78% | 
Cc1cc(C)n(CC(=O)Nc2ccc([N+](=O)[O-])cc2)n1 | 9.88% | 
CC(=O)N1CCN(S(=O)(=O)c2cccc(C(=O)NC3CCC(C)CC3)c2)CC1 (stereo not drawn) | -8.41% | 
O=C(CN1CCN(C(=O)c2ccco2)CC1)Nc1ccc(Cl)c(C(F)(F)F)c1 |  | 17.8 µM (active)
O=C(CSc1nc2[nH]ncc2c(=O)n1-c1ccccc1)N1CCCc2ccccc21 | -9.05% | 
COc1ccccc1N1CCN(/N=C\C(Br)=C\c2ccccc2)CC1 |  | 5.62 µM (active)
COc1cc(CN2CCNC(=O)C2CC(=O)NCCc2ncccc2C)cc(OC)c1 (stereo not drawn) |  | 23.8 µM (active)
Cc1cccc(CSc2nnc(C)c(=O)n2N)c1 | 14.4% | 
COC(=O)C1C(=O)NCC1c1ccc(OC)cc1 (stereo not drawn) | -7.46% | 

SMILES | activity, negative = inhibition | Potency
Cc1ccc(-n2cc(CN(C)Cc3nccn3C)c(-c3cccc(C)c3)n2)cc1 | 6.12% | 
O=C(O)C[C@@H]1NC(=O)[C@H](Cc2ccccc2)NC1=O | 5.8% | 
COc1ccc(-c2csc(NC(=O)COC(=O)Cc3ccc(Cl)cc3Cl)n2)cc1 | 7.91% | 
CC1CCN(C(=S)NC2CC3CCC2C3)CC1 (stereo not drawn) | 0.0397% | 
CN(C)/C=C/C(=O)c1cnc2sccn2c1=O | 6.38% | 
COc1ccc(-c2nc(N)sc2C2(O)C(=O)Nc3c(Br)cc(F)cc32)cc1OC (stereo not drawn) |  | 11.2 µM (active)
CCCCOC(=O)c1[nH]c(C)c(C(=O)OC)c1C | -76% | 
CCN(CC)C(=O)Oc1ccc(Br)cc1C(=O)Nc1ccc(F)c(Cl)c1 | 4.26% | 
O=C(NCc1ccccc1)C1=C[C@@H](c2ccc(C(F)(F)F)cc2)C[C@@H](OCc2ccc(CO)cc2)O1 | -6.56% | 
CCCn1nc(Oc2nc(NC(C)C)nc(N(C)C)n2)ccc1=O | -0.45% | 
FC(F)(F)c1ccnc(Oc2ccc(C3=NCCS3)cc2)c1 | -6.21% | 
O=C(O)c1ccn(COc2ccc(Br)cc2)n1 | -0.0265% | 
CCOC(=O)C1C(c2ccc(Cl)cc2)NC(=S)NC1(O)C(F)(F)F (stereo not drawn) |  | 7.94 µM (active)
COc1cc(NC(=O)CSc2nnc3ccc(-c4ccncc4)nn23)cc(OC)c1 | 10.7% | 
CC1Cc2ccccc2N1C1=CC(=O)CC(C)(C)C1 (stereo not drawn) | -16.2% | 
COc1ccc(-c2ccc(CNCCCN3CCOCC3)o2)cc1Cl | 6.17% | 
CC1CCN(Cc2nc(-c3ccc(Cl)cc3)no2)CC1 | 0.85% | 
Cc1ccc(N2C(=O)CC(NCc3ccc4c(c3)OCO4)C2=O)cc1Cl (stereo not drawn) |  | 22.4 µM (active)
N#C/C(=C\c1ccc(-c2cccc([N+](=O)[O-])c2)o1)C(=O)NCCN1CCOCC1 |  | 25.1 µM (active)
CCOc1ccc(-c2ccc(SCC(=O)N3CCOCC3)nn2)cc1 | 1.06% | 
CC1CC(C)CN(CCC(=O)Nc2ccc3c(c2)CCC3)C1 (stereo not drawn) | -9.83% | 
Cc1cc([N+](=O)[O-])nn1CCCC(=O)Nc1cccnc1Cl | 5.05% | 

SMILES | activity, negative = inhibition | Potency
CN(C)N(C)C(=O)C(O)(c1ccccc1)c1ccccc1 | 8.36% | 
CC/C=C/C/C=C/C/C=C/CCCCCCCC(=O)OCC |  | 1.12 µM (active)
CO/N=C(\N)c1ccc([N+](=O)[O-])cc1 | 2.88% | 
C/C(N)=C(/C#N)C(=O)COC(=O)CNS(=O)(=O)c1ccc(C)cc1 | -5.03% | 
COc1ccc(C)cc1NC(=O)CCS(=O)(=O)c1cccc2nonc12 | -4.87% | 
CCOC(=O)c1c(NC(=O)C2CC=CCC2C(=O)O)sc(C)c1CC (stereo not drawn) | -0.959% | 
CCCCN(C)CCC(=O)Nc1ccc(Cl)cc1 | 6.04% | 
C/C(Nc1ccc2oc(=O)ccc2c1)=C1/C(=O)CC2[C@@H]1C2(C)C (stereo partly drawn) |  | 3.98 µM (active)
COc1cccc(C(=O)N2CCCC(CCC(=O)NCc3ccc(F)c(F)c3)C2)c1 (stereo not drawn) | -7.32% | 
NC1=NC2(CCCCC2)N(c2ccc(F)cc2F)C(N)=N1 | 7.42% | 
C=CC1(C)CC(=O)C2(O)C(C)(O1)C(OC(C)=O)C(O)C1C(C)(C)CCC(O)C12C (stereo not drawn) |  | inactive
Cc1ccc(NC(=O)CN2CCCCC2)c2c1CC(C)(C)O2 | -6.17% | 
COc1ccc(CCNC(=O)C(Sc2ccccn2)c2ccccc2)cc1OC (stereo not drawn) | -13.6% | 
O=C1CN(C(=O)CN2C(=O)NC3(CCCCC3)C2=O)c2ccccc2N1 |  | 15.8 µM (active)
COc1ccc(C(=O)Nc2cc(C)ccc2NC(=O)COc2ccccc2)cc1 |  | 3.98 µM (active)
COC(=O)c1cc(C)sc1NC(=O)CC1Nc2ccccc2NC1=O (stereo not drawn) | -11.8% | 
CC(=O)N/N=C/c1cc2c(cc1[N+](=O)[O-])OCO2 | -5.62% | 
COCCN(C(=S)Nc1ccccc1OC)C1CCN(C(C)C)CC1 | -1.56% | 
CC1COc2ccccc2N1S(=O)(=O)c1ccccc1 (stereo not drawn) | -0.879% | 
COc1ccc(S(=O)(=O)N(C)CC(=O)N2CCCC2)cc1Cl | -3.37% | 
Cc1cccc(C)c1OCC(O)CN1CCCCC1 (stereo not drawn) | 0.0933% | 
CCOC(=O)C1Sc2[nH]c(=O)sc2C(c2ccc(Cl)cc2)C1C(=O)OCC (stereo not drawn) |  | 11.2 µM (active)

SMILES | activity, negative = inhibition | Potency
CCOC(=O)c1ccc(N2C(=O)CC(N3CCC(C(=O)OCC)CC3)C2=O)cc1 (stereo not drawn) |  | 12.6 µM (active)
COc1ccc(S(=O)(=O)N/N=C\c2ccc(OC)c(COc3ccc(C)cc3[N+](=O)[O-])c2)cc1 |  | 14.1 µM (active)
Cc1sc2nc(CSCC(=O)Nc3c(Cl)cccc3Cl)[nH]c(=O)c2c1C | -7.94% | 
O=C(CCc1nnc(CCCCc2ccccc2)o1)NC(c1cccnc1)C(F)(F)F (stereo not drawn) | -2.16% | 
CC(C)NC(=O)c1ccc(Cl)cc1Cl | -1.33% | 
CC(/C=N/NC(=O)c1cc(-c2ccc3ccccc3c2)n[nH]1)=C\c1ccco1 | -3.35% | 
C[C@H](NC(=O)c1ccccc1Cl)C(=O)OCCOc1cccc(Cl)c1 | 4.04% | 
N#CC1=C(N)Oc2n[nH]c(CSc3ccccc3)c2C12C(=O)Nc1ccccc12 (stereo not drawn) |  | 10 µM (active)
CCn1c(-c2cccnc2Cl)nc2cc(C)c(C)cc21 | -3.53% | 
O=C(O)CCN(Cc1ccccc1)S(=O)(=O)c1c(Cl)cccc1Cl | -4.7% | 
CCOc1ccc(N=Cc2c(O)n(-c3cccc(C)n3)c(=O)c3ccccc23)cc1 | -2.85% | 
Cc1ccccc1OCc1nnc(SCC(=O)N2c3ccccc3Sc3ccc(Cl)cc32)o1 |  | 10 µM (active)
CCOc1ccc(C(=O)NC2CCN(CC(=O)NCc3cccs3)CC2)cc1 | -4.03% | 
C=CCn1c(CCc2ccc(OC(C)C)cc2)n[nH]c1=S | -5.12% | 
CC(=O)NC(Cc1c[nH]c2ccccc12)C(=O)O (stereo not drawn) | 9.05% | 
Cc1onc(-c2c(Cl)cccc2Cl)c1C(=O)NNC(=O)c1c(-c2c(Cl)cccc2Cl)noc1C | 9.07% | 
O=C(CNCc1ccc(Cl)cc1)Nc1cccc(C(=O)O)c1 | -1.59% | 
N#Cc1c2c(c(-c3ccccc3)[nH]c1=O)CCCC2 | 0.588% | 
CCN(C(=O)COC(=O)c1cc(S(=O)(=O)N2CCc3ccccc32)ccc1OC)C1CCS(=O)(=O)C1 (stereo not drawn) | -3.9% | 
CCOC(=O)/C(C#N)=C/c1ccc(OCC(=O)Nc2ccccc2)c(OC)c1 | -10.2% | 
